The values below come from PubChem BioAssay (NCI).

Compounds without any hit were thinned out: in the full panel of roughly 79,000, 15% have a hit. A number with no mark means an inactive call. The source made the active and inactive calls. Rule as the data show it: active = growth inhibition above about 70%; inactive = the rest.

The nature of the first assay: NCI Yeast Anticancer Drug Screen. Data for the rad50 strain (AID 155).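 Also: 0% = growth of vehicle-only cultures of the same strain.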 The settings on record: S. cerevisiae rad50 strain growth inhibition; at 50.0 µM; stronger effect = higher value. A digest of the protocol: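 Yeast carrying a defined DNA repair defect were exposed to test compounds, and growth was compared with vehicle-treated controls to give percent inhibition.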
Consider `CNC(=O)CN(CC(=O)NC)C(=O)NC`, for which the growth inhibition was 9.95%.

As to `CCCCCCCCCCCCC1CC(=O)OC1=O` (stereo unspecified), the growth inhibition was 3.65%.

On to `CC1C(O)CC23COC(=O)C2=CCCC3C1(C)CCC1=CC(=O)OC1` (stereo unspecified), for which the growth inhibition was -8.6%.

Regarding `CCOC(=O)C(C(=O)OCC)c1cc(-c2cc3ccccc3o2)oc(=O)c1C#N`, the growth inhibition is 47.7%.

`C/C=C\COC(=O)CC(C)=O`: the growth inhibition is -1.35%.

Regarding `CC12C=C[C@]3(CC[C@@H]4[C@@](C)(CO)CCC[C@]4(C)C3CC1)C2` (stereo partly specified), the growth inhibition is 13.4%.

Turning to `O=C(NNC(=O)Nc1ccccc1)Nc1ccccc1`, the growth inhibition was -0.8%.

For the compound `CS(=O)(=O)C(C#N)c1nc2ccccc2nc1Cl` (stereo unspecified), the growth inhibition was -20.6%.

Turning to `Cc1cc(C)c(C(=O)CC(C)C)c(C)c1`, the growth inhibition was -8.15%.

As for `CCOC(=O)c1cnc2ccccc2c1`, the growth inhibition was 3.65%.

As to `CCN(CC)Cc1cc(N=Nc2ccc(-c3ccc(N)c(OC)c3)cc2OC)c2ccccc2c1O`, the growth inhibition is 18.7%.

For the compound `O=C1C(=O)c2ccccc2C(O)=C1c1ccccc1`, the growth inhibition was 28.6%.

For `COc1cc(-c2cc(=O)c3c(O)c(OC)c(OC)c(OC)c3o2)ccc1O`, the growth inhibition was 23.4%.

For the compound `O=C(Nc1ccccc1F)C(c1ccccc1)c1ccccc1`, the growth inhibition was 14.8%.

`Cc1cc(C)c2ccc(NN=O)nc2n1`: the growth inhibition is 11.4%.

On to `CCOC(=O)Cc1c(Cc2[nH]c(C(=O)OCc3ccccc3)c(CC(=O)OCC)c2CC(=O)OCC)[nH]c(C(=O)OCc2ccccc2)c1CC(=O)OCC`, for which the growth inhibition is -10.7%.

`NC(=O)c1ccc2c(c1)-c1nc-2nc2[n-]c(nc3nc(nc4[n-]c(n1)c1ccc(C(N)=O)cc41)-c1ccc(C(N)=O)cc1-3)c1ccc(C(N)=O)cc21.[Co+2]`: the growth inhibition is -7.55%.

Consider `O=[N+]([O-])c1ccc(/C(CBr)=N/N2CCCCCC2)cc1`, for which the growth inhibition is -1.05%.

For the compound `CN1C(=O)C2CC(=O)N(Cc3ccccc3)C(=O)C2C1=O` (stereo unspecified), the growth inhibition was 0.5%.

Regarding `NC(N)=NS(=O)(=O)c1ccc(NC(=O)c2cccc3c(N)c4ccccc4nc23)cc1`, the growth inhibition is 5.35%.

For `CC(=O)c1cc([N+](=O)[O-])c(N)s1`, the growth inhibition is 7.35%.

The nature of another assay: NCI Yeast Anticancer Drug Screen. Data for the mec2-1 strain (AID 157). To be noted: S. cerevisiae mec2-1 strain, at 50.0 µM, stronger effect = higher value. The essentials: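 Each compound was tested on mec2-1 yeast, a strain altered in DNA damage repair or cell cycle control. Growth inhibition is reported relative to vehicle.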
In the case of `COc1ccc2ncc(COC(=O)Nc3ccccc3)c(COC(=O)Nc3ccccc3)c2c1`, the growth inhibition is -6.2%.

Regarding `Ic1ccccc1/C=C/c1ccccn1`, the growth inhibition is 11.3%.

Regarding `NC(CC(=O)O)C(=O)OCc1cccc(N=Nc2ccccc2)c1` (stereo unspecified), the growth inhibition was -8.35%.

With `O=C(Cc1ccccc1)N/N=C(/c1nc2ccc([N+](=O)[O-])cc2[nH]c1=O)C(O)c1ccco1` (stereo unspecified), the growth inhibition was -9.75%.

Consider `NC(=O)C[n+]1cccc(C(=O)Nc2ccc(Cl)cc2)c1`, for which the growth inhibition is 9.3%.

For the compound `[C-]#[N+]C(=C\c1ccc(O)cc1)/C(=C/c1ccc(O)cc1)[N+]#[C-]`, the growth inhibition is 98% (active).

On to `CCCCNCCCC(C(=O)O)c1ccccc1` (stereo unspecified), for which the growth inhibition was -3.4%.

For the compound `BrC1CC2CC1C1C2CC2OC21` (stereo unspecified), the growth inhibition is -12.7%.

Turning to `CN(C)CCCn1c2ccccc2c2cnccc21`, the growth inhibition was -10.9%.

Turning to `N#Cc1cnn2ccn(C3OC(CO)C(O)C3O)c12` (stereo unspecified), the growth inhibition was -14.2%.

`CCC(=O)NCCCCCN1CCCCC1`: the growth inhibition was 5.35%.

Take `Cc1ccc2c(c1)[nH]c(=S)n2/C=C1\C(=O)Oc2ccccc2C1=O`: the growth inhibition was -42.1%.

As to `O=C(OCC(Br)C(Br)c1ccccc1)c1ccccc1` (stereo unspecified), the growth inhibition is -12.6%.

Regarding `CCCOCOCCC`, the growth inhibition is 0.05%.

For `S=c1nc[nH]c2c1CN(Cc1ccccc1)CC2`, the growth inhibition was -2.25%.

Regarding `N#C/C(=C\C=C\c1ccccc1)C(N)=O`, the growth inhibition was -27.6%.

In the case of `CCOC(=O)C(NC(=O)OC(C)(C)C)C(=O)OCC`, the growth inhibition was -90.8%.

Consider `CC1(C)COC(=O)/C1=C/C#N`, for which the growth inhibition was 2.6%.

Turning to `CN(C(=O)C1C2c3ccccc3C(c3ccccc32)C1C(=O)N(C)c1ccccc1)c1ccccc1` (stereo unspecified), the growth inhibition was 1.3%.

Consider `CNC(=O)CN(CC(=O)NC)C(=O)NC`, for which the growth inhibition is 7.3%.

In the case of `CCCCCCCCCCCCC1CC(=O)OC1=O` (stereo unspecified), the growth inhibition was -15.4%.

As for `CC1C(O)CC23COC(=O)C2=CCCC3C1(C)CCC1=CC(=O)OC1` (stereo unspecified), the growth inhibition is -38.9%.

Turning to `CCOC(=O)C(C(=O)OCC)c1cc(-c2cc3ccccc3o2)oc(=O)c1C#N`, the growth inhibition is 20.5%.

Turning to `C/C=C\COC(=O)CC(C)=O`, the growth inhibition is -23.4%.

Consider `CC12C=C[C@]3(CC[C@@H]4[C@@](C)(CO)CCC[C@]4(C)C3CC1)C2` (stereo partly specified), for which the growth inhibition is -2.7%.

Regarding `O=C(NNC(=O)Nc1ccccc1)Nc1ccccc1`, the growth inhibition was -16.7%.

`CS(=O)(=O)C(C#N)c1nc2ccccc2nc1Cl` (stereo unspecified): the growth inhibition is -17.7%.

For the compound `Cc1cc(C)c(C(=O)CC(C)C)c(C)c1`, the growth inhibition is -3%.

Consider `CCOC(=O)c1cnc2ccccc2c1`, for which the growth inhibition is 6.8%.

For the compound `CCN(CC)Cc1cc(N=Nc2ccc(-c3ccc(N)c(OC)c3)cc2OC)c2ccccc2c1O`, the growth inhibition was 4.35%.

As to `O=C1C(=O)c2ccccc2C(O)=C1c1ccccc1`, the growth inhibition is 22.8%.

Take `COc1cc(-c2cc(=O)c3c(O)c(OC)c(OC)c(OC)c3o2)ccc1O`: the growth inhibition was 10.2%.

In the case of `O=C(Nc1ccccc1F)C(c1ccccc1)c1ccccc1`, the growth inhibition is 8.95%.

For the compound `Cc1cc(C)c2ccc(NN=O)nc2n1`, the growth inhibition is 9.75%.

As to `CCOC(=O)Cc1c(Cc2[nH]c(C(=O)OCc3ccccc3)c(CC(=O)OCC)c2CC(=O)OCC)[nH]c(C(=O)OCc2ccccc2)c1CC(=O)OCC`, the growth inhibition was -21.6%.

On to `NC(=O)c1ccc2c(c1)-c1nc-2nc2[n-]c(nc3nc(nc4[n-]c(n1)c1ccc(C(N)=O)cc41)-c1ccc(C(N)=O)cc1-3)c1ccc(C(N)=O)cc21.[Co+2]`, for which the growth inhibition was 4.65%.

With `O=[N+]([O-])c1ccc(/C(CBr)=N/N2CCCCCC2)cc1`, the growth inhibition was -16.9%.

For the compound `CN1C(=O)C2CC(=O)N(Cc3ccccc3)C(=O)C2C1=O` (stereo unspecified), the growth inhibition was -16.1%.

Take `NC(N)=NS(=O)(=O)c1ccc(NC(=O)c2cccc3c(N)c4ccccc4nc23)cc1`: the growth inhibition is 5.95%.

`CC(=O)c1cc([N+](=O)[O-])c(N)s1`: the growth inhibition was -3.2%.
